The values below come from PubChem BioAssay AID589 (National Center for Advancing Translational Sciences (NCATS), 2007).

About 6,200 (11%) of roughly 59,000 compounds were called active. Not shown: some 9% with an inconclusive outcome. No stated cut-off is given here; in the data, active means max dye-equivalent concentration above about 10 nM; inconclusive means mostly about 1.1 nM to 9.6 nM; inactive means weaker than that. What follows is part of a selection rich in actives, with near analogues and random picks from the rest.

A short description of this assay: qHTS Assay for Spectroscopic Profiling in 4-MU Spectral Region. The settings on record: compound autofluorescence, 340/450 nm, 4-MU equivalents; hits give high values. The source says: NIH Molecular Libraries Screening Centers Network [MLSCN] NIH Chemical Genomics Center [NCGC] […] Occasionally, the artifactual effect may originate from the compounds own spectral or other biophysical properties which generally tend to track its assay concentration. Pre-screening/profiling the library with respect to the compounds spectral properties should help one exclude false positives early on. While the most informative fluorescent profiling data set is obtained by performing a full excitation and emission scan of each well by using a monochromator-based plate reader, such an approach is practical only on a very limited scale as scanning each well requires long time. An alternative approach, applied here, is to perform plate reader scans using selected excitation and emission wavelength pairs to generate a multidimensional relational database that correlates compound concentration and the respective relative fluorescence intensity at a given wavelength set. A standard curve of 4-methylumbelliferone (4-MU) present on each plate as six-point concentration series, was used to compute a normalized fluorescence response, termed dye-equivalent concentration, for each compound at each concentration.
NCGC Assay Protocol Summary: Buffer: 100 mM Tris buffer, pH 8.0 Dye standard plate: The wells in columns 1 through 4 of a Kalypsys polypropylene 1536-well compound plate were filled with standard solutions of fluorophore corresponding to the spectral region of interest. Solutions of 4-MU were placed in the following wells: A1, B1: 3 mM, A2, B2: 300 uM, A3, B3: 30 uM, A4, B4: zero (DMSO), C1, D1: 3 uM, C2, D2: 900 nM, C3, D3: 300 nM, C4, D4: zero (DMSO). Assay Steps: Six uL of buffer were dispensed to 1536-well Greiner black plates. Compounds and dye standards (23 nL) were transferred via Kalypsys PinTool. The plates were incubated for 15 min at room temperature, and then read on ViewLux (Perkin-Elmer) High-throughput CCD imager using 340 nm and 450 nm excitation and emission filter set. Keywords: NIH Roadmap, MLSCN, MLI, MLSMR, qHTS, NCGC, Fluorescent Profiling, 4MU, 4-MU
In general terms: qHTS replaces the single test concentration by a dilution series.
With `C[C@H]1O[C@@H](CC(=O)O)Cc2c1c(O)c1c(O)cc(-c3cc(=O)c4c(=O)c5c(c(=O)c=4c3=O)C[C@H](CC(=O)O)O[C@@H]5C)c(O)c1c2O`, the max dye-equivalent concentration result was “inactive”. Next, `O=C(Nc1ccccc1)Nc1ccccc1C(=O)NCc1ccco1`: “inactive”. With `CC(C)(C)C(=O)CCN1C(=O)C2(OCCO2)c2ccccc21`, the max dye-equivalent concentration result is “inactive”. The entry for `CCN1C(=O)/C(=C\N2CCN(c3cccc(Cl)c3)CC2)SC1=S` is “inactive”. The entry for `CC1CN(C2CCCCC2)c2nc3c(c(=O)n(C)c(=O)n3C)n2C1` (centres undefined) is “inactive”; for `O=S(=O)(O)c1ccc(O)c2ncccc12.O=S(=O)(O)c1ccc(O)c2ncccc12.[Zn]` it is “inactive”.

In the case of `CC(C)c1nc(N2CCOCC2)c(C#N)c2c1COC(C)(C)C2`, the max dye-equivalent concentration was 140 nM (active). `CNC(=O)Nc1cc(C(C)(C)C)no1`: the max dye-equivalent concentration result is “inactive”. Next, `COc1ccc2[nH]c3c(=O)n(Cc4ccco4)cnc3c2c1`: 92 nM (active); `O=C(CCN1C(=O)c2ccncc2C1=O)Nc1ccc2c(c1)OCCO2`: “inactive”.

Consider `CCC(=O)Nc1cccc(NC(=O)c2cccnc2)c1`, for which the max dye-equivalent concentration entry is “inactive”. Take `CCOC(=O)N1CCN(C(=O)Cc2ccc(-n3c(=S)[nH]c4ccccc4c3=O)cc2)CC1`: the max dye-equivalent concentration result was “inactive”. Next, `O=C(CCC(=O)c1cccs1)NCc1ccccc1`: “inactive”. The entry for `O=C(OC(C(=O)NC1CCCC1)c1ccc(F)cc1)c1ccno1` (centres undefined) is “inactive”. The entry for `CCCc1nc(-c2ccccc2O)n(-c2ccccc2)n1` is “inactive”. Regarding `Cc1cc(C)nc(N2C(=O)CC(Cc3ccccc3)C2=O)n1` (centres undefined), the max dye-equivalent concentration result is “inactive”. The entry for `CCC(=O)c1ccc(OCC(O)CN2CC(C)OC(C)C2)cc1` (centres undefined) is “inactive”. The entry for `Cc1ccccc1N1C(=O)C2ON(c3ccccc3)C(c3ccncc3)C2C1=O` (centres undefined) is “inactive”; for `COc1ccc(CSc2nc(N3CCOCC3)c3c(c2C#N)CC(C)(C)OC3)cc1` it is 30 nM (active). The entry for `CCOC(=O)CSc1nnc(NC(=O)c2cccc(S(=O)(=O)N3CCCCC3)c2)s1` is “inactive”; for `CCNS(=O)(=O)c1ccc(NC(=O)Nc2cccc(C(F)(F)F)c2)cc1` it is “inactive”. Regarding `CCOc1cc(C(=O)N2CCc3cc(OC)c(OC)cc3C2)ccc1OC(F)F`, the max dye-equivalent concentration entry is “inactive”.

Consider `CC1(C)S[C@@H]2[C@@H](NC(=O)[C@@H](N)c3ccccc3)C(=O)N2[C@H]1C(=O)O`, for which the max dye-equivalent concentration is 44 nM (active). The entry for `C=CCn1c(SCC(=O)NC23CC4CC(CC(C4)C2)C3)nc(O)cc1=O` is “inactive”; for `CCc1ccc2oc(-c3ccc(N)cc3)nc2c1` it is 120 nM (active). For the compound `O=C1CC(Cc2ccccc2)C(=O)N1c1ccc(Cl)cn1` (centres undefined), the max dye-equivalent concentration result is “inactive”. The figure for `CCOc1ccc2[nH]c(=O)c(CN(Cc3nnnn3Cc3ccccc3)CC3CCCO3)cc2c1` (centres undefined) is 120 nM (active). Take `COC(=O)c1cc(Cl)c(NC(=O)c2ccco2)cc1OC`: the max dye-equivalent concentration entry is “inactive”. Next, `O=C(COc1ccccc1)N1CCc2ccccc2C1`: “inactive”. For the compound `c1ccc(CCn2nnnc2CN2CCN(C3CCCC3)CC2)cc1`, the max dye-equivalent concentration entry was “inactive”. The entry for `CCc1nnc(NS(=O)(=O)c2ccc(NS(=O)(=O)c3ccccc3)cc2)s1` is “inactive”; for `Cc1ccc(C(c2nnnn2C(C)(C)C)N2CCc3ccccc3C2)cc1` (centres undefined) it is “inactive”.

Take `c1ccc(CCN2CN=C(Nc3nc4ccccc4o3)NC2)cc1`: the max dye-equivalent concentration entry is “inactive”. Take `COc1ccc(CCN2C(=O)c3[nH]nc(-c4ccccc4O)c3C2c2ccc(C)cc2)cc1OC` (centres undefined): the max dye-equivalent concentration is 110 nM (active). On to `COCCn1c(=O)c(CCc2ccccc2)nc2cncnc21`, for which the max dye-equivalent concentration was 83 nM (active). The entry for `CC(=O)/C(=N\N=C(N)N)c1ccccc1` is “inactive”; for `CC(=O)c1ccc(-n2nnnc2SCC(=O)N2CCN(C(=O)c3ccco3)CC2)cc1` it is “inactive”; for `CCOP1(=O)C=C(C(C)(C)C)OC1c1ccc(F)cc1` (centres undefined) it is “inactive”. The entry for `CCOc1ccccc1NC(=O)Nc1cc(OC)ccc1OC` is “inactive”.

As for `CCC(C)Sc1nc2c(c(=O)[nH]c(=O)n2C)n1CC(O)COc1cccc2ccccc12` (centres undefined), the max dye-equivalent concentration result was “inactive”. Next, `S=c1[nH]nc(SCc2ccccc2Cl)c2[nH]cnc12`: “inactive”. On to `CCn1ccnc1C[C@@H]1COc2ccccc2O1`, for which the max dye-equivalent concentration entry was “inactive”. Next, `O=C(c1ccncc1)N1CCC2(CCCN(C(c3ccccc3)c3ccccc3)C2)CC1`: “inactive”; `NCCNCC1CCNCC1`: “inactive”. For `N#Cc1c2c(c(-c3ccccc3)[nH]c1=O)CCCC2`, the max dye-equivalent concentration was 16 nM (active). As for `Cc1nc2ccccc2c2oc(C(=O)NCC3CCCO3)cc12` (centres undefined), the max dye-equivalent concentration is 12 nM (active). With `Cc1ccc2cccc(S(=O)(=O)N3CCN(c4ccccc4F)CC3)c2n1`, the max dye-equivalent concentration result was “inactive”. For `COC(=O)c1ccc2c(c1)S(=O)(=O)NC(=NCCCN1CCOCC1)S2`, the max dye-equivalent concentration result was “inactive”. Next, `CC[C@]1(O)CC2CN(CCc3c([nH]c4ccccc34)[C@@](C(=O)OC)(c3cc4c(cc3OC)N(C=O)[C@H]3[C@@](O)(C(=O)OC)[C@H](OC(C)=O)[C@]5(CC)C=CCN6CC[C@]43[C@@H]65)C2)C1` (some centres undefined): “inactive”. As for `Cc1ccccc1NC(=O)c1ccccc1`, the max dye-equivalent concentration entry is “inactive”. The entry for `CCOC(=O)c1cnc(SCC(=O)NCc2ccco2)nc1N` is “inactive”; for `CCCn1c(=O)c2[nH]c(-c3ccc(OCC(=O)NCCN)cc3)nc2n(CCC)c1=O` it is “inactive”. Turning to `CC(=O)N1CCC(C(=O)Nc2nc(-c3ccccc3)ns2)CC1`, the max dye-equivalent concentration was 1800 nM (active).

For the compound `CCOc1ccc(NC(=O)N(CCC(C)C)C(C)c2ccco2)cc1` (centres undefined), the max dye-equivalent concentration result was “inactive”.
